Data on 9 compounds can be found in PubChem BioAssay (NCI).

SMILES strings stand for the structures. About 83,000 compounds went through this panel and 20% of them were active in at least one assay; those are over-represented in the sample as a whole.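 Growth was measured after 48 h exposure to one concentration of compound in 96-well plates. Values under 10 count as active.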 A number with no mark means an inactive call. The source made the active and inactive calls.

Some test systems named below: SR leukemia; RPMI-8226 leukemia; OVCAR-8 ovarian; OVCAR-5 ovarian; OVCAR-4 ovarian; SK-OV-3 ovarian; IGROV1 ovarian; HS 578T breast; NCI/ADR-RES ovarian; T-47D breast; BT-549 breast; MDA-MB-435 melanoma; SW-620 colon; MCF7 breast; HCT-116 colon; HCC-2998 colon; KM12 colon.
Common to all, as to assay: NCI-60 one-dose screen, 48 h (100 = growth as untreated, 0 = no growth, -100 = all killed)
Conditions in all cases: 10 µM unless noted

As to `Nc1nc(-c2cccc([N+](=O)[O-])c2)c(N=Nc2ccc([N+](=O)[O-])cc2Cl)s1`, the growth in the assay on SR leukemia is 5.91% (active); with RPMI-8226 leukemia, -6.23% (active); with OVCAR-8 ovarian, 7.59% (active); in the assay with OVCAR-5 ovarian, 21%; with OVCAR-4 ovarian it was 16.3%; with SK-OV-3 ovarian, -11% (active). Moreover, the growth with IGROV1 ovarian was 30.6%; with HS 578T breast, -4.26% (active); in the assay with NCI/ADR-RES ovarian, 6.4% (active); in the assay on T-47D breast it was 4.47% (active); with BT-549 breast, -24.9% (active); with MDA-MB-435 melanoma, 6.11% (active). For the same compound, the growth with SW-620 colon is 13%; in the assay on MCF7 breast, 2.17% (active); with HCT-116 colon it was 0.397% (active); with HCC-2998 colon, 12.9%; in the assay on KM12 colon, 2.86% (active).
On to `COc1ccc([C@H]2[C@H](O)C(=O)N2c2cc(OC)c(OC)c(OC)c2)cc1F`, for which the growth in the assay with SR leukemia is 9.35% (active); in the assay on RPMI-8226 leukemia it was 26.9%; in the assay with OVCAR-8 ovarian, -15% (active); in the assay on OVCAR-5 ovarian, 27.7%; in the assay with OVCAR-4 ovarian it was 67.7%; in the assay with SK-OV-3 ovarian, 30.1%. In addition, the growth in the assay with IGROV1 ovarian is 19.2%; in the assay on HS 578T breast, 3.89% (active); with NCI/ADR-RES ovarian, 8.51% (active); with T-47D breast, 68.7%; in the assay with BT-549 breast it was -21.1% (active); in the assay with MDA-MB-435 melanoma, -10.4% (active). Moreover, the growth in the assay with SW-620 colon is 22.2%; with MCF7 breast, 11%; in the assay with HCT-116 colon, 0.995% (active); in the assay with HCC-2998 colon, 10.9%; with KM12 colon it was 9.99% (active).
`CCOC(=O)c1c(Nc2ccccc2)nn2c(-c3cccs3)ccnc12`: the growth is 63.5% in the assay on SR leukemia; 66.2% in the assay with RPMI-8226 leukemia; 92.2% with OVCAR-8 ovarian; 90.3% in the assay on OVCAR-5 ovarian; 91.7% with OVCAR-4 ovarian; 83.2% with SK-OV-3 ovarian. Moreover, the growth in the assay on IGROV1 ovarian is 91.3%; in the assay on HS 578T breast, 90.2%; with NCI/ADR-RES ovarian it was 87.4%; with T-47D breast it was 79.2%; in the assay with BT-549 breast it was 109%; with MDA-MB-435 melanoma, 87.5%. In addition, the growth with SW-620 colon is 88.7%; in the assay on MCF7 breast it was 90.5%; with HCT-116 colon, 78%; in the assay with HCC-2998 colon, 100%; with KM12 colon it was 82.1%.
For the compound `NS(=O)(=O)c1ccc(Nc2nc(N/N=C/c3ccc(Cl)cc3)nc(Nc3ccccc3)n2)cc1`, the growth was 19% in the assay on SR leukemia; 54.7% with RPMI-8226 leukemia; 67.9% in the assay on OVCAR-8 ovarian; 83.4% in the assay with OVCAR-5 ovarian; 83.6% with OVCAR-4 ovarian; 104% in the assay with SK-OV-3 ovarian. The growth was 66.8% in the assay on IGROV1 ovarian; 64.7% with HS 578T breast; 97.5% in the assay on NCI/ADR-RES ovarian; 44.8% in the assay with T-47D breast; 74.9% in the assay on BT-549 breast; 57.7% with MDA-MB-435 melanoma. Besides, the growth was 101% in the assay with SW-620 colon; 38.7% in the assay with MCF7 breast; 44.3% in the assay on HCT-116 colon; 76.4% with HCC-2998 colon; 63.3% in the assay on KM12 colon.
`NS(=O)(=O)c1ccc(-n2cc(-c3cccc(NC(=O)c4ccc(N5CCOCC5)c(C(F)(F)F)c4)c3)nn2)cc1`: the growth in the assay on SR leukemia was 4.3% (active); in the assay with RPMI-8226 leukemia, 10.2%; in the assay with OVCAR-8 ovarian, 42.7%; in the assay on OVCAR-5 ovarian, 67.8%; in the assay on OVCAR-4 ovarian, 15%; in the assay with SK-OV-3 ovarian it was 69.9%. Further, the growth in the assay with IGROV1 ovarian was 40.3%; in the assay with HS 578T breast it was 48.9%; in the assay with NCI/ADR-RES ovarian, 82.4%; in the assay on T-47D breast it was 4.61% (active); in the assay with BT-549 breast it was 73.2%; with MDA-MB-435 melanoma, 62.9%. For the same compound, the growth was 64.5% in the assay on SW-620 colon; 36.9% in the assay with MCF7 breast; 32.5% in the assay on HCT-116 colon; 66% in the assay on HCC-2998 colon; 25.8% with KM12 colon.
As to `Cc1ccc(C(=O)NN2C(=O)/C(=C/C=C/c3ccco3)SC2=S)cc1`, the growth is 84.5% with SR leukemia; 102% in the assay on RPMI-8226 leukemia; 99.7% in the assay on OVCAR-8 ovarian; 100% with OVCAR-5 ovarian; 92.8% with OVCAR-4 ovarian; 107% in the assay on SK-OV-3 ovarian. For the same compound, the growth in the assay on IGROV1 ovarian was 98.4%; in the assay on HS 578T breast, 96.5%; in the assay on NCI/ADR-RES ovarian, 97.5%; in the assay with T-47D breast, 95.4%; in the assay with BT-549 breast, 137%; with MDA-MB-435 melanoma it was 90.7%. The growth with SW-620 colon is 106%; with MCF7 breast, 82%; with HCT-116 colon, 98.2%; with HCC-2998 colon, 107%; in the assay on KM12 colon it was 102%.
For `Cc1cc(S(=O)(=O)N(C)C)cc(NCC(=O)NC(=O)NCC(C)C)c1C`, the growth is 91% in the assay with SR leukemia; 97.4% in the assay on RPMI-8226 leukemia; 104% in the assay on OVCAR-8 ovarian; 87.8% with OVCAR-5 ovarian; 76.4% in the assay on OVCAR-4 ovarian; 112% in the assay with SK-OV-3 ovarian. For the same compound, the growth in the assay on IGROV1 ovarian is 77.2%; with HS 578T breast it was 103%; with NCI/ADR-RES ovarian it was 114%; with T-47D breast, 110%; in the assay on MDA-MB-435 melanoma it was 98.8%; in the assay with SW-620 colon, 98.4%. For the same compound, the growth in the assay on MCF7 breast was 94.8%; in the assay on HCT-116 colon, 100%; in the assay with HCC-2998 colon, 120%; with KM12 colon, 102%.
Take `O=S(=O)(NC1c2ccccc2C[C@H]1O)c1ccc(Cl)cc1Cl` (some centres not stated): the growth in the assay on SR leukemia is 87.2%; in the assay on RPMI-8226 leukemia it was 107%; with OVCAR-8 ovarian, 98.4%; in the assay with OVCAR-5 ovarian, 102%; in the assay with OVCAR-4 ovarian, 97.4%; with SK-OV-3 ovarian, 97.3%. The growth in the assay with IGROV1 ovarian was 99.2%; in the assay on HS 578T breast, 93.7%; in the assay with NCI/ADR-RES ovarian, 99.5%; with T-47D breast, 93.7%; with BT-549 breast, 126%; with MDA-MB-435 melanoma it was 94.1%. Further, the growth in the assay on SW-620 colon was 102%; in the assay on MCF7 breast it was 95.5%; in the assay with HCT-116 colon, 98.1%; in the assay on HCC-2998 colon, 97%; with KM12 colon, 96.3%.
In the case of `Cc1ccc(C2=Nn3c(nnc3-c3ccccc3)SC2)cc1`, the growth in the assay with SR leukemia was 14%; in the assay on RPMI-8226 leukemia, 23.1%; in the assay with OVCAR-8 ovarian, 25.9%; in the assay on OVCAR-5 ovarian, 62.9%; with OVCAR-4 ovarian, 67.3%; with SK-OV-3 ovarian, 24.7%. Also, the growth in the assay with IGROV1 ovarian is 49.5%; in the assay with HS 578T breast, 19.6%; with NCI/ADR-RES ovarian it was 14.1%; in the assay on T-47D breast it was 29.2%; in the assay on BT-549 breast, 22.5%; with MDA-MB-435 melanoma, -22.2% (active). The growth in the assay with SW-620 colon is 13.3%; in the assay on MCF7 breast, 16.4%; with HCT-116 colon, 17.7%; in the assay with HCC-2998 colon, 39.9%; in the assay with KM12 colon, 36.4%.
